Hits are enriched below; roughly 3.6% of the tested compounds scored in any of these assays.
aSyn rescue: qHTS of alpha-syn Inhibitors | Yeast expressing alpha-synuclein, growth rescue, BacTiter-Glo, 24 h | 0.14% of 370,000 active | Potency, µM (highest dose often 46.1 µM), actives largely listed as activators; also: nearly all actives have a fitted effect of over 65% in size
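Readout is rescue of growth in alpha-synuclein-expressing yeast, so inhibitors of toxicity appear as activators. Growth after 24 hr at 30 deg C in galactose medium is quantified by luminescence.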
FUS suppressor: qHTS for Suppressors of FUS Proteinopathy: Primary screen using FUS-linked yeast assay | 0.24% of 390,000 active | S. cerevisiae FUS-expressing, growth rescue, OD600, 24 h | AID 1347120, 2019 | Potency, µM (highest dose often 76.6 µM), usual class: activators; also: nearly all actives have a fitted effect of over 55% in size
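Yeast expressing FUS under galactose induction, OD 0.005 in 2% galactose medium; compounds in a dilution series, 24 h at 30C. Growth rescue by absorbance at 600 nm; CP55940 positive control, DMSO negative.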
TDP43 rescue: qHTS of TDP-43 Inhibitors | TDP-43 expressing yeast growth rescue, BacTiter-Glo, 24 h | Potency, µM (doses to about 46.1 µM), usual class: activators | 1.8% of 410,000 active | AID 652104, 2013; also: nearly all actives have a fitted effect of over 50% in size
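Galactose-induced TDP-43 yeast, OD600=0.02, compound pinned; 24 hr, 30 deg C; BacTiter-Glo luminescence for growth. Inhibitors of TDP-43 toxicity read as activators.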
ClpP mod: qHTS Assay for Activators of ClpP; 1.9% of 340,000 active; AID 651965, 2013; purified B. subtilis ClpP, FRET peptide cleavage, 20 min; ATP-dependent Clp protease proteolytic subunit (Bacillus subtilis (strain 168)), P80244; Potency, µM (titrated, usually from 57.5 µM); active = well fitted falling curve with a large enough effect; inconclusive = small, poorly fitted or top-dose-only effect; inactive = no such curve, though single readings can be large or run the other way; also: the source files actives as falling curves though it sought activators and does not explain the sign; nearly all actives have a fitted effect of over 65% in size
Target sequence (P80244 whole entry, looked up): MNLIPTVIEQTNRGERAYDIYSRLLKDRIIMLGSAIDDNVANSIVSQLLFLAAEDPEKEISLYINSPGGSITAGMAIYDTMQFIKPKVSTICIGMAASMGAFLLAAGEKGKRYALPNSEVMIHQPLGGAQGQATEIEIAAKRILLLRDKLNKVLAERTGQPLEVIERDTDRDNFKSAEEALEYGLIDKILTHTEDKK
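Buffer: 100 mM Tris/HCl pH8, 100 mM KCl, 0.05% low protease BSA, 2.5% glycerol, 0.01% Tween-20. ClpP 10 microg/mL final; 20 min RT; delta FRET normalized to ADEP and DMSO controls.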
MmCpn inh: Inhibitors of TCP-1 ring complex (TRiC) of Methanococcus maripaludis (MmCpn): qHTS. purified Mm-Cpn ATPase, ADP Transcreener TR-FRET. AID 504842, 2011. Chaperonin Mm-Cpn (Methanococcus maripaludis). 0.031% of 330,000 active. Potency, µM (doses to about 76.9 µM), usual class: inhibitors; also: nearly all actives have a fitted effect of over 80% in size
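Measured: ADP formation by purified Mm-CPN. Conditions: 25 nM protein, 10 uM ATP, Tris pH 7.4 with Mg2+, K+ and DTT, 37°C for 30 min. Detection: Transcreener HTRF after 30 min at room temperature.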
Abeta rescue: qHTS for compounds that reverse cellular toxicity of Amyloid beta (A-beta) peptide in yeast: Primary Screen; yeast expressing A-beta42, growth rescue, OD600, 48 h; response scale: 0% DMSO, 100% iron-clioquinol control; Potency, µM (doses to about 46.1 µM), most hits filed as activators; 0.063% of 410,000 active; also: nearly all actives have a fitted effect of over 55% in size
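Yeast A-beta toxicity model in growth medium with pinned compounds, 48 h at 30 C; growth read as absorbance at 600 nm. Normalized to FeCl3/clioquinol equimolar mix (positive) and DMSO (negative).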
Large screens that a line does not name were inactive. Unless noted, calls follow the shape of the dose curve; as a rule, active = well fitted curve in the direction sought with a large enough effect; inconclusive = small, poorly fitted or top-dose-only effect, or another doubt; inactive = no such curve, though single readings can be large; an effect the other way counts as inactive or inconclusive.

CCN(CC)CCNC(=O)c1ccc2c(=O)n3nc(Nc4ccccc4)sc3nc2c1	none (no result: aSyn rescue, MmCpn inh)
CC(=O)c1ccc(N2CCN(C(=O)Nc3ccc(F)cc3)CC2)cc1	none (no result: aSyn rescue, FUS suppressor, TDP43 rescue, ClpP mod, Abeta rescue)
CCNC(=O)c1c(O)c2ccccc2[nH]c1=O	ClpP mod 25µM
Cc1ccc(NC(=O)C(C)c2ccc(-c3ccccc3)c(F)c2)cc1 (stereo not given)	ClpP mod 35µM
Cn1c(NCC2CCCCC2)nc2cc(-c3ccsc3)sc2c1=O	TDP43 rescue 20µM, ClpP mod inconclusive (no result: MmCpn inh)
COc1ccc(OC)c(-n2cnc3cc(C(=O)NC4CCCCCC4)ccc32)c1	FUS suppressor inconclusive (no result: aSyn rescue, MmCpn inh)
CCOC(=O)N/N=C/c1ccc(Oc2ccccc2)cc1	TDP43 rescue 18µM, Abeta rescue inconclusive
Cc1ccc2c(c1)-c1c(cnn1CC(=O)NCCc1ccc(O)cc1)CO2	none (no result: aSyn rescue, TDP43 rescue, ClpP mod, MmCpn inh, Abeta rescue)
COc1ccc2c(c1)c(=O)oc1cc(OCC(=O)N3CCc4ccccc4C3)ccc12	ClpP mod 4.5µM
O=C(Cn1c(=O)oc2ccccc21)NCc1cccc(Cl)c1	TDP43 rescue inconclusive (no result: aSyn rescue, MmCpn inh)
Cc1cccc(Nc2nc3ccccc3s2)c1C	TDP43 rescue 11µM, Abeta rescue inconclusive
CCCC(=O)NCCc1cc2ccc(OC)cc2[nH]c1=O	none
N#C/C(=C\c1cc(Br)c(O)c(Br)c1)c1nc2ccccc2c(=O)[nH]1	TDP43 rescue inconclusive, ClpP mod 25µM (no result: aSyn rescue, MmCpn inh)
Cn1nnnc1Sc1ncnc2scc(-c3ccc(-c4ccccc4)cc3)c12	MmCpn inh inconclusive (no result: aSyn rescue, TDP43 rescue, ClpP mod)
CN(C)c1ccc(C(=O)Nc2cccc(-c3nc4cccnc4s3)c2)cc1	none (no result: aSyn rescue, MmCpn inh)
Cc1ncoc1C(=O)N1CCCC(C(=O)c2ccc(-c3ccccc3)c(F)c2)C1 (stereo not given)	FUS suppressor inconclusive, TDP43 rescue 22.4µM
C#CCSc1nnc(CSc2nc3ccccc3s2)n1-c1ccccc1	TDP43 rescue 22µM
CCc1cccc(C)c1NC(=O)CSc1nnc(N)s1	none (no result: aSyn rescue, MmCpn inh)
Cn1nnnc1Sc1ncnc2scc(-c3cc4ccccc4o3)c12	MmCpn inh 39.8µM (no result: aSyn rescue, TDP43 rescue, ClpP mod)
CCSc1ccc([C@@H]2[C@@H]3C(=O)N(CC)C(=O)[C@@H]3[C@]3(C(=O)OC)CCCCN23)cc1	TDP43 rescue 25.1µM
Cc1ccc(C(=O)Nn2c(C)nc3ccccc3c2=O)cc1C	TDP43 rescue 11µM
CCOC(=O)c1[nH]c2ccc(OCC)cc2c1NC(=O)CN1CCN(c2ccccc2)CC1	ClpP mod inconclusive
Nc1c2c(nc3ccn(-c4ccccc4)c(=O)c13)CCCCC2	ClpP mod 28.2µM
CSc1ccc(/C=C/C(=O)c2ccc(O)cc2)cc1	TDP43 rescue 14µM, Abeta rescue inconclusive
CCOC(=O)c1c(CSc2ccccc2)oc2ccc(O)cc12	TDP43 rescue 20µM
Cc1cc(N2CCC(C(=O)Nc3ccc(Cl)cc3)CC2)n2nc(C)c(-c3ccc(Cl)cc3)c2n1	none (no result: aSyn rescue, MmCpn inh)
N#C/C(=C\Nc1ccccc1O)c1nc2ccccc2o1	TDP43 rescue 7.1µM
COc1ccc(CCNC(=O)C(C)n2c(=O)cc(-c3ccccc3)c3c(C)nn(C)c32)cc1OC (stereo not given)	TDP43 rescue inconclusive (no result: aSyn rescue, MmCpn inh)
COc1ccc(Cc2c(-c3ccco3)nc3ccc(Cl)cn23)c(C)c1	TDP43 rescue 22µM, ClpP mod inconclusive (no result: MmCpn inh)
Cc1nn(C)c2c1c(-c1ccccc1)cc(=O)n2CC(=O)NC(C)C	none (no result: aSyn rescue, MmCpn inh)
Cc1cccc(N2CCN(C(=O)C3CCCN(S(=O)(=O)c4ccc5c(c4)oc(=O)n5C)C3)CC2)c1C (stereo not given)	none (no result: aSyn rescue, MmCpn inh)
N#C/C(=C/c1ccncc1)c1nc2ccccc2c(=O)[nH]1	none (no result: ClpP mod)
CCOc1ccc(CNC(=O)CCC(=O)N2CC3CCCN3c3ccccc32)cc1 (stereo not given)	FUS suppressor inconclusive (no result: aSyn rescue, MmCpn inh)
COCCNC(=O)c1c[nH]c2ccc(S(=O)(=O)N3CCOCC3)cc2c1=O	none
O=C(COC(=O)C12CC3CC(CC(C3)C1)C2)Nc1ccc(OC(F)F)cc1	TDP43 rescue 18µM, Abeta rescue inconclusive (no result: aSyn rescue)
CCn1c2ccccc2c2nc3cc(OC)c(OC)cc3nc21	ClpP mod inconclusive
CCc1nnc2c(N3CCN(c4cc(Cl)ccc4C)CC3)nc3ccccc3n12	none (no result: aSyn rescue, MmCpn inh)
Cc1ccc(CSc2nnc(-c3cccs3)n2C)cc1	TDP43 rescue inconclusive
Nc1nc(Nc2ccccc2)nc(C(F)(F)F)n1	none (no result: ClpP mod)
Cc1cccc(N(CC(O)Cn2c3ccccc3c3ccccc32)S(=O)(=O)c2ccc(F)cc2)c1 (stereo not given)	FUS suppressor inconclusive, ClpP mod 32µM (no result: aSyn rescue, MmCpn inh)
CC1(C)CC(=O)C2=C(C1)NC(Nc1nc3ccccc3o1)=NC2c1ccccc1Cl (stereo not given)	ClpP mod inconclusive (no result: FUS suppressor, TDP43 rescue, MmCpn inh, Abeta rescue)
O=C(NCc1ccc2c(c1)OCO2)c1c[nH]c2ccc(S(=O)(=O)N3CCOCC3)cc2c1=O	ClpP mod inconclusive
Cc1ccc(S(=O)(=O)N2CCN(Cc3nc4ccc(C)cc4o3)CC2)cc1	none (no result: aSyn rescue, MmCpn inh)
O=C(C1CCC1)N1CCN(c2ccc(C(F)(F)F)cc2[N+](=O)[O-])CC1	none (no result: FUS suppressor)
O=C(NC(=S)N1CCN(c2ccc(Cl)cc2[N+](=O)[O-])CC1)c1ccco1	TDP43 rescue 12.6µM
CC(C)(C)c1ccc(C(=O)Nc2cccnc2)cc1	TDP43 rescue 14µM
COc1ccc2cc3cc(C(=O)NCC4COc5ccccc5O4)oc3nc2c1 (stereo not given)	ClpP mod 35µM
N#C/C(=C\c1ccncc1)c1nc2ccccc2o1	none (no result: ClpP mod)
COC(=O)c1cc(NS(=O)(=O)c2ccc(NCc3cccnc3)c([N+](=O)[O-])c2)cc(C(=O)OC)c1	ClpP mod 28µM (no result: FUS suppressor)
CCOC(=O)c1ccc(Nc2nc(-c3cccnc3)nc3ccccc23)cc1	TDP43 rescue inconclusive, ClpP mod 28µM
COc1ccc(-c2csc(C(C)(O)c3cccc(F)c3)n2)cc1OC (stereo not given)	TDP43 rescue 35µM (no result: MmCpn inh)
COc1ccc(NC(=O)N2CCN(C(=O)C(Cc3ccc(F)cc3)NC(C)=O)CC2)cc1 (stereo not given)	ClpP mod 31.6µM
